# Compound activity deposited in PubChem BioAssay by National Center for Advancing Translational Sciences (NCATS).
# Hits are enriched below; roughly 3% of the tested compounds scored in any of these assays.
# 15-hLO-2 inh: blocks human 15-lipoxygenase 2 activity | O15296 | purified 15hLO-2, xylenol orange hydroperoxide absorbance | Potency, µM (highest dose often 57.1 µM), without a hit: at the highest dose activity change, negative = inhibition, hits mostly inhibitors | 0.56% of 110,000 active | AID 881; further: potency means the concentration at half of the fitted maximal effect; nearly all actives have a fitted effect of over 60% in size
#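 Purified human 15hLO-2 (50 nM) preincubated 15 min with compound, then 45 uM arachidonic acid for 90 min at RT in 25 mM Hepes pH 7.5, 0.01% Triton X-100. Hydroperoxide detected by Fe-xylenol orange; 573/405 nm absorbance ratio.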
# IMPase inh: IMPase inhibition in cells. inhibition (IP1 accumulation), % at 46.1 µM. AID 901. CHO-M1 cells, IP1 accumulation, HTRF TR-FRET ratio. 120,000 tested, under 10 active. P97697; active means well fitted curve in the direction sought with a large enough effect in the signal ratio, not every such curve was filed as active; inconclusive means small, poorly fitted or top-dose-only effect, or a change in a side signal; inactive means no such curve, though single readings can be large or run the other way; the % refers to the signal ratio;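 further: cells stimulated with carbachol in lithium chloride buffer; plate controls were DMSO basal wells for no effect and reference inhibitor wells for full effect; higher means more IMPase inhibition seen as more IP1 and lower FRET ratio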
# Target sequence (P97697 whole entry, looked up): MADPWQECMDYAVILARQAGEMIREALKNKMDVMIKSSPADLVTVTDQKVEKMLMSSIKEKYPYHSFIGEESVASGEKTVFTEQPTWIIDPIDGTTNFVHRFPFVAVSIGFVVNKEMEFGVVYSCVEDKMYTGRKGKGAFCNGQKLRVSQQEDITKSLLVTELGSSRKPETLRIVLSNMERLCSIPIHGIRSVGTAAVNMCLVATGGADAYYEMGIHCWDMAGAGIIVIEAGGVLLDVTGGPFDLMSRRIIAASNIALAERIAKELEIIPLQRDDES
#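 Cellular IMPase inhibition is scored as a rise in cytosolic IP1, detected by competitive TR-FRET between d2-labelled IP1 and a europium anti-IP1 antibody. M1-expressing CHO cells were stimulated with carbachol for 30 min at 37C, with lithium (50 mM LiCl) present in the buffer.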
# PNC assembly inh: inhibitors of perinucleolar compartment assembly. activity change (PNC), negative = inhibition, % at 10 µM. 3.1% of 140,000 active. AID 2417. PC3M PTB-GFP, PNC prevalence imaging, 16 h; stronger effect = lower value;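 active means readout at or below -70, meaning at least 70% loss of cells showing the perinucleolar compartment, a nuclear body marking cancer cells; inconclusive means readout between -30 and a set limit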;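 further: plate controls were DMSO wells for no effect and camptothecin positive control wells for full effect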
#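 PC3M cells stably expressing PTB-GFP, 750–1000 cells/well, treated 16 h at 37 °C with compound (23 nl of library stock), in duplicate. After paraformaldehyde fixation and Hoechst stain, imaged at 20x; PNC prevalence scored by image analysis.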
# 12-hLO inh: blocks human 12-lipoxygenase activity | purified 12-hLO, xylenol orange hydroperoxide absorbance | AID 1452 | P18054 | 0.12% of 150,000 active | Potency, µM (top dose mostly 57.1 µM), for inactives: top-dose activity change, negative = inhibition, actives largely listed as inhibitors; further: potency means the concentration at half of the fitted maximal effect; nearly all actives have a fitted effect of over 55% in size
#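 150 nM 12hLO, 25 mM Hepes pH 7.0 + 0.01% Triton X-100; cpd preinc 15 min RT; 40 uM arachidonic acid, 30 min RT; Fe-XO 30 min; A573/A405 ratio as read-out.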
# The depositor's hits bear a star; ? = inconclusive; . = no result given; [ ] = dose if it differs, or a comment. Unless noted, the call rests on the fitted dose curve; in most records, active means well fitted curve in the direction sought with a large enough effect; inconclusive means small, poorly fitted or top-dose-only effect, or another doubt; inactive means no such curve, though single readings can be large; an effect the other way counts as inactive or inconclusive. Unless noted, on the % scale 0 is the no-effect control and ±100 the full control effect.
SMILES,15-hLO-2 inh,IMPase inh,PNC assembly inh,12-hLO inh
Nc1ncnc(NCc2ccccc2)c1[N+](=O)[O-],.,.,-6,-2%
O=c1oc2ccccc2c(Nc2ccccc2)c1[N+](=O)[O-],.,-5,-16,7%
CCN(Cc1ccccc1)S(=O)(=O)c1nc2nc(C)c(C)c(C)n2n1,-3%,4,18,0%
O=C(Nc1cccc2cccnc12)c1cccnc1,1%,2,-85*,-1%
OC(C#CCN1CCCCC1)c1ccccc1 (configuration not stated),3%,10,10,-1%
CCOc1cc(C)nc(NCCc2ccc(OC)c(OC)c2)n1,16%,14,11,-6%
CCCc1ccc(C(=O)CCC(=O)O)cc1,-11%,-9,-96*,3%
COC(=O)c1ccc(CNC(=O)CSc2nnc(COc3ccccc3)n2C)o1,-6%,1,30,4%
CC(=O)OCC(=O)c1ccc2ccn(C(C)=O)c2c1,.,-7,-100*,4%
Cc1ccc(N(CC(=O)N2CC(=O)Nc3ccccc32)S(=O)(=O)c2ccc3c(c2)OCCO3)cc1,.,-5,-100*,-5%
CC(=O)C1=C(C)NC(SCSc2ccccc2)=C(C#N)C1c1cccnc1 (configuration not stated),-12%,4,-86*,-3%
CCCc1cc(C(=O)Nc2cccc(Cl)c2)no1,-6%,?,-26,1%
CCOC(=O)C1(C)/C(=N/Nc2ccc(Cl)cc2)C(=O)C(=O)N1c1ccccc1 (configuration not stated),?,5,?,?
COc1ccc(OCCCC(=O)Nc2nncs2)cc1,.,1,-100*,1%
CC1=NOC(=O)/C1=C\c1ccc(-c2ccc(Cl)cc2Cl)o1,7.9µM*,-6,67,-29%
CCOC(=O)N1CCN(c2cc(C)c(C(C)=O)cc2F)CC1,4%,14,31,6%
O=C(Nc1c2c(nc3ccccc13)CCCC2)c1ccccc1Cl,.,?,-28,-5%
Cc1cnc(CNc2nc(-c3cccc(NS(C)(=O)=O)c3)nc3ccccc23)cn1,-14%,.,.,.
CC(C)OC(=O)Cn1nnc(-c2ccccc2)n1,-3%,-8,-9,3%
O=S(=O)(NCCNS(=O)(=O)c1ccc(F)cc1)c1ccc(F)cc1,3%,-2,23,1%
O=C(Cn1c(C(=O)N2CCN(C3CCCC3)CC2)cc2sccc21)c1ccccc1,15%,4,-122*,-6%
c1coc(CN(Cc2cccs2)Cc2nnnn2C2CCCCC2)c1,.,6,-100*,-11%
COc1ccccc1OC[C@H](O)CN1CCN(CC(=O)Nc2c(C)cccc2C)CC1,10%,4,.,3%
O=C(c1cc(NC(=O)C23CC4CC(CC(C4)C2)C3)cc(NC(=O)C23CC4CC(CC(C4)C2)C3)c1)N1CCCCC1,.,1,-97*,7%
CCCc1cc(C(=O)Nc2cccnc2)no1,2%,5,-106*,-5%
SMILES,15-hLO-2 inh,IMPase inh,PNC assembly inh,12-hLO inh
C[C@H](N)C1CCC(C(=O)Nc2ccncc2)CC1 (some centres not stated),9%,2,.,2%
CCOc1ccccc1Nc1ccc(N)cc1S(=O)(=O)O,-9%[11.4 µM],.,.,5%[11.4 µM]
CNc1nnc(-c2ccc(N(C)C)cc2)s1,.,.,-95*,-2%
CCOc1ccc(NC(=O)N(CCN(C)C)C(C)c2ccncc2)cc1 (configuration not stated),10%,-3,11,-4%
CCOC(=O)c1ccccc1NC(=O)c1ccccc1SC,-12%,12,-80*,-24%
CCc1ccccc1N1CSC2=C(C#N)C(c3cc(OC)c(OC)cc3OC)CC(=O)N2C1 (configuration not stated),10µM*,8,11,?
COc1ccc(CCn2c(C)ccc2C)cc1OC,.,4,-100*,-9%
Cc1ccccc1OCC(=O)N/N=C/c1ccc2c(c1)OCCO2,.,.,?,-1%
CC(=O)c1sc(Nc2nc(C)cc(C)n2)nc1C,4%,?,-11,1%
CCCc1nc2oc3c(NCC4CCCO4)ncnc3c2c2c1COC(C)(C)C2 (configuration not stated),6%,-11,?,0%
CCc1ccc(CCC(=O)Nc2ncc(Cc3ccccc3Cl)s2)o1,.,-6,-91*,-7%
Fc1ccc(C2CC(c3ccco3)=NN2c2ccccc2)cc1 (configuration not stated),?,-16,?,?
C/C(Cn1cnc([N+](=O)[O-])n1)=N\NC(=O)c1ccc(F)cc1,.,3,14,-4%
COc1ccc(Nc2oc(COc3ccc(C)cc3)nc2C#N)cc1,.,7,-100*,-23%
COc1ccc(CCNC(=O)CN2CCN(c3cccc(Cl)c3)CC2)cc1OC,12%,8,-91*,-6%
O=C(NCC1CCCO1)C1CCC(=O)N1CCc1ccccc1 (configuration not stated),-3%,-7,-102*,0%
NCC(=O)O,10%,6,.,-4%
CCC(=O)Nc1sc2c(c1C(N)=O)CCC2,-1%,-1,-100*,-5%
CCN(CC)C(=O)CN(C#N)c1nc(OC)nc(N(C)C)n1,-2%,-2,-82*,3%
COCC(C)NC(=O)CCS(=O)(=O)c1nc(-c2ccc(OC)cc2)cc(C(F)(F)F)n1 (configuration not stated),-1%,6,-88*,1%
Cn1c(=O)[nH]c(=O)c2c1nc(CN1CCN(c3ccc(F)cc3)CC1)n2CCc1ccccc1,.,-1,-100*,14%
S=C(N/N=C/c1ccccc1)N1CCOCC1,.,.,42,-6%
Cc1c(C(=O)OCc2ccccc2)[nH]c2c1C(=O)CC(c1ccco1)C2 (configuration not stated),-13%,6,-82*,-10%
O=C(NCc1ccccc1C(F)(F)F)C12CN(Cc3ccccc3)CC1C(c1ccc([N+](=O)[O-])cc1)=NO2 (configuration not stated),7%,2,-119*,0%
O=C(Cc1ccc(-n2cccc2)cc1)NCc1cccs1,-5%,-5,-106*,-7%
SMILES,15-hLO-2 inh,IMPase inh,PNC assembly inh,12-hLO inh
C/C(Cn1nnc([N+](=O)[O-])n1)=N\NC(=O)c1cccc(Cl)c1,-4%,-2,-26,-11%
CN1CCN(C(=O)c2sc(=S)n(-c3ccccc3)c2N)CC1,-5%,-4,-97*,0%
CSc1ccccc1OC1CCN(Cc2ccccc2)CC1,.,.,-109*,-5%
O=C(OC(C(=O)NC1CCCCC1)c1ccccc1)c1ccco1 (configuration not stated),.,2,?,16%
CCCOC(=O)Nc1ccc(C(N)=O)cc1,4%,-3,?,-4%
CCOC(=O)c1cc2sccc2n1CC(=O)N1CCCC1,-11%,1,-26,-4%
C[C@@]1(C(=O)O)CCC[C@@H]1C(=O)O,-1%[11.4 µM],.,.,5%[11.4 µM]
